Laboratory results reported in PubChem BioAssay AID463173 (ICCB-Longwood Screening Facility, Harvard Medical School, 2010).
Out of some 52,000 compounds screened, about 4,300 (8.3%) were called active. This is one part of a sample in which actives are shown more often than they occur. Values without a mark were called inactive. Cut-off read from the data, not from the text of the source: active = survival mostly below about 52% (no sharp cut-off); inactive = mostly above about 56%.

Test system: DeltatarO mutant
Assay: S. aureus survival, RN4220 and DeltatarO strains – OD600, teichoic acid synthesis inhibitors, primary screen (AID 463173)
Details: S. aureus RN4220 wild type/DeltatarO growth, OD600, 18 h, active compounds read low, screened at 18.75 µg/mL (by protocol)

Structure (SMILES) | survival
COc1cc(NC(=O)CC(c2cccs2)N2Cc3ccccc3C2=O)cc(OC)c1OC (stereo unspecified) | 49%
Cc1ccc(NC(=O)c2nc(S(C)(=O)=O)ncc2N(Cc2ccco2)Cc2cccs2)cc1C | 40% (active)
CCCn1cnc2cc(NCc3ccccc3OCC)ccc21 | 35% (active)
Fc1ccc(-n2ncc3c(Nc4ccc5c(c4)OCCO5)ncnc32)cc1 | 97%
COc1ccc(Br)cc1CNC(=O)c1cc(=O)[nH]c2ccc(S(=O)(=O)N3CCCCC3C)cc12 (stereo unspecified) | 82%
N=C(N)N1CCN(CC(O)COc2ccccc2)CC1 (stereo unspecified) | 84%
Cc1cc(-n2c(C)nc3ccccc3c2=O)ccc1NC(=O)c1cccc([N+](=O)[O-])c1C | 0% (active)
COc1ccc(C)c2sc(N(Cc3cccnc3)C(=O)COc3ccccc3)nc12 | 85%
Cc1ccc2nc(Cl)c3cc(C(=O)N(C)C4CCCCC4)sc3c2c1 | 46%
Cc1cccc(CN2C(=O)c3ccccc3Sc3ccc(C(=O)N4CCCC4)cc32)c1 | 83%
CNC(=O)c1ccc(Nc2nnc(-c3ccc(C)c(S(=O)(=O)N4CCCCC4)c3)c3ccccc23)cc1 | 54% (active)
Oc1ccccc1Nc1nc2ccccc2n2nnnc12 | 80%
COc1ccc(CCNC(=O)Cn2c(=O)nc(-c3ccccc3)c3cc(Cl)ccc32)cc1OC | 94%
COc1ccc(C(=O)Oc2c(Sc3ccc(Cl)cc3)c(C)nn2C(C)(C)C)cc1OC | 56%
CCOc1ccccc1NC(=O)CCCc1nc(-c2ccccc2Cl)no1 | 38% (active)
Cc1ccc2nc(-c3ccc(O)cc3)c(Nc3ccc(Cl)cc3)n2c1 | 59%
Cc1ccnc(NC(c2ccccc2F)c2ccc3cccnc3c2O)c1 (stereo unspecified) | -1% (active)
CCc1ccccc1NC(=O)N1CC(C)Sc2ccccc21 (stereo unspecified) | 77%
Cc1ccc(NC(=O)Cn2c(=O)ccc3cc(S(=O)(=O)N4CCC(C)CC4)ccc32)cc1C | 71%
O=C(Nc1cccc(-c2nc3cc(Cl)ccc3o2)c1)c1cc([N+](=O)[O-])ccc1N1CCOCC1 | 40% (active)
CCc1ccc2c(c1)NC(c1cccnc1)=NC(c1ccc(C(C)(C)C)cc1)=N2 | 63%
CCN1CCSc2ccc(C(=O)NCc3ccc(F)cc3)cc21 | 97%
CCOc1ccc(Nc2nc(Nc3ccc(OCC)cc3)nc(N3CCOCC3)n2)cc1 | 44% (active)
Cc1cccc(C(=O)Nc2ccc(N3CCC(N4CCCCC4)CC3)c(C(=O)O)c2)c1 | 100%

Structure (SMILES) | survival
COc1ccc2c(Sc3ccccc3)c(C(=O)NCCc3ccc(Cl)cc3)[nH]c2c1 | 98%
Fc1ccc(CNc2ccc(N3CCCC3)cc2)cc1 | 97%
COc1ccc(S(=O)(=O)N2CCN(S(=O)(=O)c3ccccc3)CC2)cc1 | 87%
Cc1c(CNC2CCCCC2)c(C(=O)O)c(C)n1Cc1ccccc1F | 88%
CCOc1cc(CNC(=O)c2cc(-c3ccc(Cl)s3)nc3ccccc23)ccc1OC | 84%
CCOC(=O)c1sc(NC(=O)c2cc(CC)on2)c(C(=O)OCC)c1C | 54%
COc1cccc(CNC(=O)c2cc3cccc4c3n2CC(C)S4)c1OC (stereo unspecified) | 84%
Cc1nnc(NC(=O)c2nc(SC(C)C)ncc2Cl)s1 | 72%
O=C(NCc1ccc(Cl)cc1)c1cc2c(s1)-c1ccccc1SC2 | 58%
COc1ccccc1Nc1c2c(nc3ccc(NC(=O)c4ccccc4F)cc13)CCCC2 | 82%
O=C(c1ccc(-c2cccc(C(F)(F)F)c2)o1)N1CCOCC1 | 84%
CCSc1nc2ccc(N)cc2s1 | 108%
CCOc1ccc(NC(=O)CSc2ccc3ccccc3n2)cc1 | 67%
CN1C(=O)c2ccccc2Sc2ccc(NC(=O)COc3ccc(F)cc3)cc21 | 87%
COc1cc(S(=O)(=O)n2ccnc2C(C)C)ccc1Br | 55%
Cc1nc2nc(SCC(=O)NCCc3ccc(Cl)cc3)nn2c(C)c1Cc1ccccc1Cl | 99%
COC(=O)c1ccccc1NC(=O)CSc1c2c(nc3ccc(Cl)cc13)CCCC2 | 86%
COc1ccc(C(C#N)N2N=C(C)CC2c2ccccc2)cc1OC (stereo unspecified) | 108%
CSc1ccc(CCNC(=O)c2cc3c(-c4ccccc4F)nn(C)c3s2)cc1 | 55%
Cc1nn(-c2ccc(N3CCCCC3)nn2)c(C)c1CCC(=O)NCc1ccccc1 | 67%
Cc1sc2c(c1C)c(=O)n(-c1ccc(Cl)cc1)c(=O)n2Cc1cc(=O)n2cc(Br)ccc2n1 | 76%
Cc1ccc(Nc2c(-c3cc(Br)ccc3F)nc3cc(C)ccn23)cc1 | 32% (active)
N#Cc1nc(-c2ccc(COc3ccccc3)o2)oc1NCc1ccccc1 | 70%
CCOc1ccc2nc(N3CCCC(C(=O)NCCc4ccc(Cl)cc4)C3)sc2c1 (stereo unspecified) | 48% (active)

Structure (SMILES) | survival
CCOC(=O)c1ccc2c(c1)N(CC(=O)Nc1ccc(C)cc1C)C(=O)c1ccccc1S2 | 112%
Cc1ccc2[nH]c(=O)c(CN(C(=O)c3cccc(Cl)c3)C(C)(C)C)cc2c1 | 94%
Cc1ccc(S(=O)(=O)CCc2nnc(NC(=O)CCCC(=O)Nc3cc(C)on3)s2)cc1 | 104%
Cn1cnnc1SCC(N)=O | 99%
COc1ccc(OCC(=O)N2CCN(C(=O)c3cccc(OC)c3)CC2)cc1 | 72%
O=C(NCc1ccc(F)cc1)c1ccc2c(c1)N(Cc1ccc(F)cc1Cl)C(=O)CS2 | 57%
Cc1ccc(/C=C/c2onc(C)c2S(=O)(=O)N2CCC(C(=O)N3CCC(N(C)C(C)C)CC3)CC2)cc1 | 67%
Cc1cc(C)cc(NC(=O)C(Cc2ccccc2)NS(=O)(=O)c2ccc3c(c2)CCC(=O)N3)c1 (stereo unspecified) | 77%
COc1ccc(NC(=O)CCc2nnc3n(C)c(=O)c4sccc4n23)cc1Cl | 78%
CC1CCC(Nc2ncnc3onc(-c4ccc(Cl)cc4)c23)CC1 (stereo unspecified) | 47% (active)
COc1ccccc1C(=O)NCCn1cc(SCc2ccccc2Cl)c2ccccc21 | 34% (active)
CC(=O)N1CCN(c2ccccc2N)CC1 | 93%
CCOc1ccc(CN(C(=O)c2cc(=O)c3cc(C)cc(C)c3o2)C2CCS(=O)(=O)C2)cc1 (stereo unspecified) | 56%
Cc1ccc(-n2c(SCC(=O)Nc3ccc4c(c3)OCO4)nc3c([nH]c4ccccc43)c2=O)cc1 | 128%
Cc1c(Cl)cccc1NS(=O)(=O)c1ccc(NS(=O)(=O)c2ccc3c(c2)OCCO3)cc1 | 13% (active)
Cc1cc(C)c2c(=O)cc(CSCC(=O)Nc3ccccc3Cl)[nH]c2c1 | 90%
CC1CCCCN1C(=O)CSc1nnc(-c2ccccc2Cl)o1 (stereo unspecified) | 74%
COc1cc(CNCCSc2nnnn2C)ccc1OCc1ccccc1C | 56%
CCn1nc(C)c2c(-c3ccccc3)cc(=O)n(C(C)C(=O)NCCc3ccc(Cl)cc3)c21 (stereo unspecified) | 87%
CC(C)NC(=O)C1CCN(S(C)(=O)=O)CC1 | 93%
CCOCCCNC(=O)C(c1ccc(OC)cc1)N(Cc1ccc2c(c1)OCO2)C(=O)c1ccc(NC(C)=O)cc1 (stereo unspecified) | 50%
COC(=O)CSc1nnc(C2CCCCC2)n1Cc1ccccc1 | 116%
COCCNC(=O)Cn1nc(C)c2c(C)n(-c3ccc(C)cc3)nc2c1=O | 135%
COc1ccc(Oc2ncnc3c2oc2ccccc23)cc1 | 55%

Structure (SMILES) | survival
CC(C)(C)OC(=O)N1CCC(c2nnc(SCc3cccc(Cl)c3)o2)CC1 | 1% (active)
CCOC(=O)c1c(S(=O)(=O)NCC(=O)Nc2ccc(C)c(Cl)c2)c(C)n(C)c1C | 61%
CCN(C1CCCCC1)S(=O)(=O)c1cccc(S(=O)(=O)N2CCCC2)c1 | 70%
O=C(Nc1noc2ccccc12)c1c(F)cccc1F | 87%
O=C1C(c2ccc(C(F)(F)F)cc2)=C(Nc2ccc(Cl)cc2)c2ccccc21 | 63%
COc1ccc(Br)cc1C1Sc2ccccc2NC2=C1C(=O)c1ccccc12 (stereo unspecified) | 31% (active)
FC(F)(F)c1cc(-c2ccccc2)nc2cc(-c3ccccc3)nn12 | 59%
CCCC12CN3CC(C)(CN(C1)C3c1cn(CC)c3ccccc13)C2=O (stereo unspecified) | 83%
COc1ccc(-c2nc3cccc(C)n3c2NC(C)(C)C)cc1O | 109%
CCCCN(CCCNC(=O)CN1N=C(c2ccc(C)cc2)CCC1=O)c1ccccc1 | 92%
COc1ccc(Cl)cc1NC(=O)c1sc2nc(-c3ccc(OC)c(OC)c3)ccc2c1N | 124%
COc1cccc(C(=O)Nc2nc(-c3nnn(-c4cccc(Cl)c4C)c3C)ns2)c1 | -5% (active)
Cn1cnc(S(=O)(=O)N2CCCC(C(=O)Nc3ccc(OC(F)(F)F)cc3)C2)c1 (stereo unspecified) | 25% (active)
COc1ccccc1N1CCN(C(c2ccccc2)c2nnc(-c3ccccc3Cl)o2)CC1 (stereo unspecified) | 32% (active)
Cc1ccccc1OCc1ccc(-c2nc(C#N)c(NCc3cccnc3)o2)o1 | 43% (active)
CCOc1ccc(C(=O)Nc2c(C(=O)Nc3ccccc3OC)oc3ccccc23)cc1OCC | 65%
Cc1ccc(C)c(N2CCN(C(c3ccc(F)cc3)c3nnc(-c4ccccc4)o3)CC2)c1 (stereo unspecified) | 16% (active)
Cc1ccc(CNC(=O)c2cc3ccc4cccnc4c3[nH]2)cc1 | 32% (active)
Cc1cc(F)ccc1NC(=O)Cn1nc(N2CCN(c3ccccc3)CC2)ccc1=O | 80%
Cc1ccc(S(=O)(=O)c2cn(CC(=O)Nc3ccc4c(c3)OCO4)c3ccc(F)cc3c2=O)cc1 | 69%
COc1ccc(-n2c(CNc3ccccc3Cl)nnc2SCC(N)=O)cc1 | 86%
Cc1ccc(NC(=O)c2cc3c(=O)[nH]c4ccccc4c3n2C)cc1F | 83%
CSc1ncc(C(=O)NCc2cccc(F)c2)c(-c2ccccc2)n1 | 70%
COc1ccc(S(=O)(=O)c2c(Nc3ccc(C)cc3)sc(C(=O)c3ccc(C)cc3)c2N)cc1 | 105%
